Inhibition data for 45 compounds are collected here from ChEMBL document CHEMBL1157539, “Thousands of chemical starting points for antimalarial lead identification” (Nature, 2010).

What all share (type): functional
Test [1] deals with Plasmodium falciparum. Description: GSK_TCMDC: Inhibition of Plasmodium falciparum 3D7 in whole red blood cells, using parasite LDH activity as an index of growth. Test compounds present at 2uM.
Test [2] has as its system Plasmodium falciparum. Put plainly: GSK_TCMDC: Inhibition of Plasmodium falciparum Dd2 in whole red blood cells, using parasite LDH activity as an index of growth. Test compounds present at 2uM.
Test [3] deals with HepG2. Put plainly: GSK_TCMDC: Percent inhibition of human HepG2 cell line. Test compounds present at 10uM.

Molecules are shown by their SMILES.

Turning to `O=C(C=Cc1cn(-c2ccccc2)nc1-c1ccccc1)N1CCN(c2ccncc2)CC1`, the values for the Inhibition in test [1], in test [2] and in test [3] were 90%, 20% and 11%, respectively.
On to `Cl.Fc1ccc2ncc(Cl)c(CCN3CCC(NCc4cc5c(cn4)OCCO5)CC3)c2c1`, for which the figures for the Inhibition in test [1], in test [2] and in test [3] were 93%, 20% and 24%, respectively.
As to `COc1nc2c(CCN3CC[C@H](NCc4cc(C#N)c5c(c4)OCCO5)[C@H](O)C3)ccnc2cc1F`, the Inhibition in test [1] was found to be 95%; in test [2], 41%; in test [3], 18%.
Take `O=C(/C=C/c1ccc(Cl)c(Cl)c1)NCC1CCN(Cc2ccc(O)cc2)CC1.O=C(O)C(F)(F)F`: the Inhibition in test [1] is on record as 98%; in test [2] it was 0%; in test [3], 4%.
On to `Cn1cncc1C(=O)Nc1cccc(-c2cccc(-c3nc4ccccc4[nH]3)c2)c1`, for which the Inhibition in test [1] is 100%; in test [2], 35%; in test [3] it was 9%.
The corresponding values for `Cc1cc(NC2CCN(Cc3ccccc3)CC2)nc(NCCCCc2ccccc2)n1` are 100%, 60% and 65%.
Consider `CC(C)CCN1C(=O)C(NC(=O)Oc2ccccc2)C(=O)N(CC23CC4CC(CC(C4)C2)C3)c2ccccc21` (stereo not given), for which the Inhibition in test [1] worked out at 95%; in test [2] it was 4%; in test [3], 3%.
On to `CCCNCc1ccc(-c2ccc(CN(CCOC)C(=O)CCCOCc3ccccc3)cc2)nc1.O=C(O)C(F)(F)F`, for which the Inhibition in test [1] came to 93%; in test [2], 13%; in test [3], 0%.
`CC(=O)Nc1nc(C(=O)Nc2ccc(-c3ccc(-c4nc5ccccc5[nH]4)cc3)cc2)cs1`: the Inhibition in test [1] is reported as 100%; in test [2] it was 53%; in test [3], 38%.
`CN1CCN(CCCN(Cc2csc(-c3ccc(CNCc4ccccc4)cc3)n2)S(=O)(=O)c2ccccc2)CC1.O=C(O)C(F)(F)F`: the Inhibition in test [1] is given as 99%; in test [2], 78%; in test [3], 17%.
Consider `CC(C)Cn1c(Sc2ccc(C#N)c([N+](=O)[O-])c2)nnc1-c1ccccc1Cl`, for which the values for the Inhibition in test [1], in test [2] and in test [3] were 93%, 46% and 18%, respectively.
Turning to `COc1ccc(Nc2nc(N3CCCC3)c3ccccc3n2)cc1.Cl`, the Inhibition is on record as 100% in test [1], 98% in test [2] and 40% in test [3].
As for `Cc1cc(-c2cccc(CNC3CCCC3)c2)ccc1S(=O)(=O)NCCN1CCCC1.O=C(O)C(F)(F)F`, the figures for the Inhibition in test [1], in test [2] and in test [3] were 81%, 7% and 38%, respectively.
For `Cc1cc(Cc2ccc(S(=O)(=O)c3cc4c(cc3O)CCN(C)CC4)cc2)ccc1Cl.Cl`, the Inhibition in test [1] was determined as 96%; in test [2], 12%; in test [3], 7%.
For the compound `N#Cc1cccc(CN2CCCN(Cc3cccc(C(=O)Nc4ccc(Cl)cc4)c3)CC2)c1.O=C(O)C(F)(F)F`, the Inhibition in test [1] is 82%; in test [2], 9%; in test [3], 46%.
On to `CCCNCc1ccc(-c2ccc(CN(CCOC)C(=O)CCC(=O)c3ccc(OC)c(F)c3)cc2)nc1.O=C(O)C(F)(F)F`, for which the values for the Inhibition in test [1], in test [2] and in test [3] were 100%, 47% and 13%, respectively.
For the compound `CC1CNC(c2ccc(NC(=O)c3ccc(C(=O)Nc4ccc(C5=NC(C)CN5)cc4)cc3)cc2)=N1.CS(=O)(=O)O` (stereo not given), the Inhibition came to 99% in test [1], 100% in test [2] and 15% in test [3].
Consider `COc1ccccc1N(C)CCNc1cc(C)nc(Nc2ccc(C)cc2)n1`, for which the figures for the Inhibition in test [1], in test [2] and in test [3] were 93%, 25% and 9%, respectively.
On the same counts, the results for `Cc1ccc(Cn2ncc(N3CC(C)NC(C)C3)c(Cl)c2=O)cc1NC(=O)Nc1ccc(-c2ccccc2)cc1.O=C(O)C(F)(F)F` (stereo not given) are 100%, 29% and 51%.
Take `CN1CCN(Cc2cccc(-c3ccc4c(Nc5ccc(Oc6ccccc6)cc5)ccnc4c3)c2)CC1`: the Inhibition in test [1] was found to be 100%; in test [2], 100%; in test [3], 41%.
`Cc1ccc(C2=NNC3(S2)C(=O)N(C)c2ccccc23)cc1` (stereo not given): the Inhibition in test [1] was 82%; in test [2], 12%; in test [3], 36%.
As to `O=C(O)C(F)(F)F.O=S(=O)(NC1CCN(c2ccnc3cc(Cl)ccc23)C1)c1cccs1` (stereo not given), the Inhibition in test [1] was 100%; in test [2], 76%; in test [3], 6%.
On the same counts, the results for `O=C(NC1CCCCC1)N(Cc1ccc(-c2ccc(CNCc3ccc4c(c3)OCO4)cc2)cc1)C1CCN(Cc2ccccc2)CC1.O=C(O)C(F)(F)F` are 100%, 72% and 28%.
In the case of `c1csc(-c2nc(N3CCCC3)ncc2-c2ccsc2)n1`, the Inhibition in test [1] is 89%; in test [2] it was 75%; in test [3] it was 1%.
In the case of `O=C(/C=C/c1ccccc1Cl)Nc1ccc(Br)c(OCCN2CCN(CCN3CCCC3)CC2)c1.O=C(O)C(=O)O`, the figures for the Inhibition in test [1], in test [2] and in test [3] were 99%, 89% and 26%, respectively.
As to `CCCCCCN(CCCCCC)CCCCNc1c2ccc(Cl)cc2nc2ccc(OC)cc12.Cl`, the Inhibition in test [1] came to 100%; in test [2], 94%; in test [3], 65%.
On the same counts, the results for `O=C(Cn1c(CCc2cccc(F)c2F)nc(=O)c2cccnc21)N(Cc1ccc(-c2ccc(C(F)(F)F)cc2)cc1)C1CCN(C2CCSCC2)CC1.O=C(O)C(O)C(O)C(=O)O` are 100%, 63% and 49%.
The corresponding values for `Cc1cccc(Nc2nccc(Nc3cccc(C(=O)NCCN4CCOCC4)c3)n2)c1` are 91%, 11% and 10%.
On to `COc1ccc(C(=O)Nc2cc(Br)c3c(c2)CNCC3)cc1C(F)(F)F.Cl`, for which the Inhibition in test [1] stood at 90%; in test [2] it was 4%; in test [3], 13%.
On to `O=C(Nc1cc(Cl)ccc1-n1cncn1)C1(c2ccccc2)CC1`, for which the values for the Inhibition in test [1], in test [2] and in test [3] were 98%, 91% and 3%, respectively.
For the compound `CN1C(C)(C)CC(NC(=O)c2ccc(-c3nc4cc(Cl)c(Cl)cc4[nH]3)cc2)CC1(C)C`, the Inhibition in test [1] was 98%; in test [2], 97%; in test [3], 8%.
In the case of `Cc1cccc2nc(-c3ccc(-c4cccc(NC(=O)Nc5ccc6c(c5)OCO6)c4)cc3)[nH]c12`, the Inhibition was determined as 100% in test [1], 39% in test [2] and 28% in test [3].
`COc1ccc(CN2CCC(N3CCc4cc(NC(=O)c5cc(C)on5)ccc43)C2)cc1Cl` (stereo not given): the values for the Inhibition in test [1], in test [2] and in test [3] were 94%, 91% and 15%, respectively.
In the case of `COc1cccc(N(CCCN2C(=O)c3cccc4cccc(c34)C2=O)C(=O)c2ccccc2C)c1`, the Inhibition in test [1] is reported as 86%; in test [2] it was 70%; in test [3] it was 20%.
As for `CC(C)(C)CNc1noc(-c2sccc2Br)n1`, the results for the Inhibition in test [1], in test [2] and in test [3] were 82%, 71% and 4%, respectively.
The corresponding values for `Cn1nc(C(F)(F)F)c(-c2ccc(F)cc2)c1NC(=O)Nc1ccc(F)cc1` are 100%, 99% and 5%.
For the compound `O=C(/C=C/c1ccc(Cl)c(Cl)c1)NCCCCN1CCCN(C(=O)Nc2ccc(F)c(Cl)c2)CC1`, the Inhibition in test [1] turned out to be 87%; in test [2] it was 2%; in test [3], 69%.
Consider `Nc1ccc2[nH]cc(C3CCN(CCC4CCN(C(=O)/C=C/c5ccc(Cl)c(Cl)c5)CC4)CC3)c2n1`, for which the Inhibition in test [1] turned out to be 100%; in test [2], 78%; in test [3], 27%.
`O=C(Nc1cccc(-c2ccc(-c3nc4ccccc4[nH]3)cc2)c1)c1csnn1`: the Inhibition in test [1] is 91%; in test [2] it was 21%; in test [3], 31%.
Regarding `CCN1CCC(N(Cc2ccc(-c3ccc(C(F)(F)F)cc3)cc2)C(=O)Cn2nc(C)c(=O)cc2SCc2ccc(F)cc2)CC1.O=C(O)C(O)C(O)C(=O)O`, the Inhibition in test [1] is given as 94%; in test [2], 94%; in test [3], 77%.
Regarding `Cl.NCc1ccc(-c2ccc3c(N)nccc3c2)cc1`, the Inhibition in test [1] is reported as 100%; in test [2] it was 92%; in test [3], 28%.
For `N#Cc1cncc(-c2nc3c(N4CCC(N5CCCC5)CC4)cccc3n2CCNCc2ccccc2)c1.O=C(O)C(F)(F)F`, the Inhibition is recorded as 100% in test [1], 58% in test [2] and 3% in test [3].
For `O=C(NCCCCN1CCN(c2ccc3c(c2)CCC3)CC1)c1ccc(NC(=O)c2ccc(Cl)cc2)cc1`, the Inhibition is on record as 98% in test [1], 35% in test [2] and 38% in test [3].
The corresponding values for `CN1CCCC(CN2CCN(Cc3cccc(-c4csc(-c5nc6ccccc6[nH]5)c4)c3)CC2)C1.O=C(O)C(F)(F)F` (stereo not given) are 100%, 100% and 65%.
The corresponding values for `O=C(/C=C/c1ccc(Cl)cc1)NCCCCCN1CCCC(C(=O)Nc2ccc(Cl)c(Cl)c2)C1` (stereo not given) are 96%, 3% and 27%.

A word on the Inhibition: it is the drop in the measured response relative to a control, in per cent.
